Sampled rows, rich in hits. Any-hit rate of the full collection: about 7.3%.
SMN2 splice enh: qHTS Assay for Enhancers of SMN2 Splice Variant Expression; actives 2.8% (n = 210,000); HEK293 SMN2-luciferase splicing reporter, luminescence, 30-36 h; Potency, µM (top dose mostly 46.1 µM), without a hit: at the top dose activity change, positive = activation, hits mostly activators; note: % of control where 0% means no effect; nearly all actives have a fitted effect of over 55% in size
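HEK293 cells carry an SMN2 […]–luciferase reporter in which exon 7 inclusion puts luciferase in frame. Cells were plated 10-12 h before compound addition, then incubated 30-36 h at 37C. ONE-Glo luminescence was read; sodium butyrate at 4.5 mM final served as control.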
NPC1 prom act: qHTS Assay for NPC1 Promoter Activators; Huh7 NPC1 promoter luciferase reporter, 24 h; Potency, µM (doses to about 9.22 µM), without a hit: top-dose activation, usual class: activators; actives 2.4% (n = 320,000); note: % of control where 0% means no effect; nearly all actives have a fitted effect of over 60% in size
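Stable NPC1-promoter luciferase Huh7 line; cpd (DMSO) 24 h, 37 °C, 5% CO2; Amplite luciferase reagent 10 min RT; luminescence readout. qHTS format.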
Rab9 promoter act: qHTS Assay for Rab9 Promoter Activators | actives 2.8% (n = 320,000) | Huh7 Rab9 promoter-luciferase reporter, luminescence, 24 h | Potency, µM (highest dose often 9.22 µM), for the others: at the highest dose activation, negative = inhibition, actives largely listed as activators | AID 485297, 2010; note: % of control where 0% means no effect; nearly all actives have a fitted effect of over 60% in size
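Cells were plated at 1500 per well in reduced-serum medium with 10% FBS and left 2 h. Compound in DMSO was then added for 24 h at 37 °C. Reporter signal was read by luminescence after 10 min with luciferase detection reagent.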
KinaseGlo FLuc: Counterscreen for Luciferase (Kinase-Glo TM) Inhibition; Luciferin 4-monooxygenase (Photuris pensylvanica), Q27757; Kinase-Glo luciferase, ATP luminescence, 8 min; Potency, µM (series often up to 38.3 µM), inactives show at the highest dose activity change, negative = inhibition, most hits filed as inhibitors; actives 0.28% (n = 200,000); AID 1379, 2008; note: % is set by controls: 0 for no effect and ±100 for the full control effect; nearly all actives have a fitted effect of over 60% in size
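Inhibition of Kinase-Glo luciferase light generation was assessed at 10 uM ATP in pH 7.2 imidazole buffer, with luminescence measured after eight minutes at ambient temperature.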
FLuc modulator: qHTS profiling assay for firefly luciferase inhibitor/activator using purifed enzyme and Km concentrations of substrates (counterscreen for miR-21 project). Luciferin 4-monooxygenase (Photinus pyralis), P08659. purified FLuc, Km substrates, luminescence inhibition. Potency, µM (top dose mostly 57.5 µM), without a hit: at the top dose activity change, negative = inhibition, hits mostly inhibitors. actives 6.9% (n = 360,000);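 note: plate controls were vehicle for no effect and reference inhibitor for full effect; nearly all actives have a fitted effect of over 55% in size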
Target sequence (P08659 whole entry, looked up): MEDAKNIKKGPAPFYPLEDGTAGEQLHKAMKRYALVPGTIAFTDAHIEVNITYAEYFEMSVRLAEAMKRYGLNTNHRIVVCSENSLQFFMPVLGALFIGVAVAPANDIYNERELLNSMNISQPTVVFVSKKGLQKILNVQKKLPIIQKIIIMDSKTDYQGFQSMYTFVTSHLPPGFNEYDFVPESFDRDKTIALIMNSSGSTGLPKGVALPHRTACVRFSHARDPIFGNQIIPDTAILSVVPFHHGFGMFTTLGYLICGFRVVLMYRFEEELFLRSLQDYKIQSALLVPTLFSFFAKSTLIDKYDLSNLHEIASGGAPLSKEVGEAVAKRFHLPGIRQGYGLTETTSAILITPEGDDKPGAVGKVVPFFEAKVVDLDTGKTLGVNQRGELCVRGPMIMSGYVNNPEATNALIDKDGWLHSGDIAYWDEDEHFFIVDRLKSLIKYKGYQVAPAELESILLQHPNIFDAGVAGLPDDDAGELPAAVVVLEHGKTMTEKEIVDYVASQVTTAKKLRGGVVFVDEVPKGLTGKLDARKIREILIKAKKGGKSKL
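Purified P. pyralis luciferase, 10 nM final, with Km-level 10 uM D-luciferin and 10 uM ATP in 50 mM Tris acetate pH 7.5, 10 mM Mg acetate, 0.01% Tween-20, 0.05% BSA; 6-point qHTS titration about 60 µM downward; luminescence read.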
Active calls of the source: *; u = inconclusive; x = not tested or not shown; [ ] = another dose, or the depositor's remark. Calls come from the whole dose curve; as a rule, active = well fitted curve in the direction sought with a large enough effect; inconclusive = small, poorly fitted or top-dose-only effect, or another doubt; inactive = no such curve, though single readings can be large; an effect the other way counts as inactive or inconclusive. Potency is the fitted concentration of half-maximal effect.

SMILES	SMN2 splice enh	NPC1 prom act	Rab9 promoter act	KinaseGlo FLuc	FLuc modulator
Cc1ccccc1/C=N/N=C1/NC(=O)CCS1	x	16%	1%	x	u
CN(N=Nc1ccc([N+](=O)[O-])cc1)c1ccccc1	20µM*	4µM*	u	0%	5.4µM*
Cc1cccc(-c2nc3nc(C)cc(NC(C)c4ccccc4)n3n2)c1 (centres undefined)	x	x	x	x	17µM*
Cc1nn(-c2ccccc2)c(Cl)c1/C=N/Nc1ccc(S(=O)(=O)Nc2ccccc2C(=O)O)cc1[N+](=O)[O-]	11%	0%	-6%	-4%	4%
COc1ccc2ncc3c(-c4ccccc4)nn(-c4ccc(C)c(C)c4)c3c2c1	5%	x	x	x	-8%
Cc1cc(C(=O)CSc2ccc3c(c2)OCCO3)c(C)n1C1CC1	u	u	2.8µM*	-2%	11µM*
CC(C)(C)c1ccc(C(=O)Nc2ccc([N+](=O)[O-])cn2)cc1	2.8µM*	0.71µM*	1µM*	1%	1.9µM*
CCCCNc1c(-c2cccc(-c3cc(C(C)=O)cs3)c2)nc2cc(C)ccn12	x	13%	5%	x	6µM*
O=C1C2C(C(=O)N1c1ccc3c(c1)OCO3)C1C=CC2C12CC2 (centres undefined)	-5%	-2%	3%	1%	17µM*
O=C(Nc1ccn(Cc2ccccc2)n1)c1ccc(F)cc1	4%	2µM*	2.8µM*	-4%	6.7µM*
COc1ccc(NC(=O)CCCc2nc(-c3ccco3)no2)c(OC)c1	x	x	x	x	-1%
O=C(O)CCCC(=O)Nc1cccc(-c2nc3ccccc3[nH]2)c1	-3%	-2%	1%	1%	12µM*
Cc1cc(C)cc(NC(=O)c2cc(C)n(Cc3cccs3)c2C)c1	x	1.1µM*	0.71µM*	x	0.34µM*
O=C(NC(=S)Nc1cc([N+](=O)[O-])ccc1O)c1ccc2c(c1)OCO2	x	0.32µM*	0.32µM*	x	1.5µM*
COc1ccc(/C=C2\NC(=S)N(CC3CCCO3)C2=O)c(OC)c1C (centres undefined)	4%	3%	-4%	1%	-18%
COc1ccc(-c2cc(OC)c3ccccc3n2)cc1	9%	-2%	-2%	1%	19µM*
Cc1ccc(-c2nc3cc(NC(=O)C(C)C)ccc3o2)cc1C	u	0.35µM*	0.13µM*	u	0.27µM*
CC(C)c1ccc2c(c1)C1(NN=C(c3ccccc3)S1)C(=O)N2 (centres undefined)	-71%	-6%	-1%	-7%	17µM*
COc1ccc2c(c1)OCc1c-2oc2cc(OC)ccc12	13µM*	x	x	-2%	x
COCCCNC(=O)c1cc(Nc2ccc(OC)cc2OC)nc2ccccc12	x	12%	-6%	x	19µM*
CC(C)CN(C(=O)COC(=O)CNC(=O)c1sc2ccccc2c1Cl)C1CCS(=O)(=O)C1 (centres undefined)	x	-2%	-6%	x	12µM*
CCC(CC)C(=O)N1CCc2cc(OC)c(OC)cc2C1COc1ccc2c(C)cc(=O)oc2c1 (centres undefined)	8%	x	x	x	3%
O=C(O)c1ccc(N/N=C/C2=Cc3ccccc3OC2)cc1	x	0.63µM*	1µM*	x	0.95µM*
CCCCNC(=O)c1cc(-c2cccnc2)nc2ccc(S(=O)(=O)NCCCC)cc12	x	x	x	x	-1%
N=C(N)SCc1cccc2c(=O)cc(-c3ccccc3)oc12	-8%[9.22 µM]	x	x	-2%[7.66 µM]	x
SMILES	SMN2 splice enh	NPC1 prom act	Rab9 promoter act	KinaseGlo FLuc	FLuc modulator
CCOc1ccc(-c2ccc(CO)o2)cc1N	x	x	x	x	15µM*
CCOC(=O)c1c(-c2ccc(C)cc2)csc1NC(=O)c1cc(=O)c2cc(C)cc(C)c2o1	x	x	x	x	5%
O=C(c1ccc2c(c1)N(Cc1cccc(Cl)c1)C(=O)c1ccccc1S2(=O)=O)N1CCN(Cc2ccccc2)CC1	x	x	x	x	-1%
O=C(Nc1ccc2c(c1)OCO2)C1CC1	x	5%	25%	x	u
CCOc1ccc(NC(=O)c2cc3c(s2)-c2ccccc2OC3)cc1	-28%	x	x	x	3%
Cc1ccc(OCc2nc(-c3ccccn3)no2)c(Br)c1	-61%	0.1µM*	0.28µM*	10µM*	0.21µM*

Screening data deposited in PubChem by National Center for Advancing Translational Sciences (NCATS).
